Experimental data reported in PubChem BioAssay (NCATS).
Results filed as inconclusive are left out. Entries that show only a call come without a potency. Values without a mark were called inactive. Calls of active or inactive are those of the source. Calls come from the whole dose curve; as a rule, active = well fitted cell-killing curve with a large enough effect; inconclusive = small, poorly fitted or top-dose-only effect, or effect the other way; inactive = flat fitted curve, though single readings scatter.

Key:
Experiment in all cases: Primary qHTS to identify gynecologic anti-cancer compounds using libraries of approved drugs and bioactive compounds (AID 1345084); note: nearly all actives have a fitted effect of over 55% in size
Settings in all cases: Gynecologic cancer cell panel viability, ATPlite luminescence, 48 h; series mostly up to 57.5 µM
OV90 = test system: OV90
How it was run: (§1)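 Cell viability after 48 h drug treatment, ATPlite luminescence readout; five doses.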

PA-1 = test system: PA-1
How it was run: as §1

SKOV3 = test system: SKOV3
How it was run: as §1

Tov-21-G = test system: Tov-21-G
How it was run: as §1

Tov112D = test system: Tov112D
How it was run: as §1
Potency is the fitted concentration of half-maximal effect.

Compound | Potency (OV90) | Potency (PA-1) | Potency (SKOV3) | Potency (Tov-21-G) | Potency (Tov112D) | activity change, negative = cytotoxicity (OV90) | activity change, negative = cytotoxicity (PA-1) | activity change, negative = cytotoxicity (SKOV3) | activity change, negative = cytotoxicity (Tov-21-G) | activity change, negative = cytotoxicity (Tov112D)
O=C(CC(c1ccccc1)c1ccccc1)N1CCN(C(c2ccccc2)c2ccccc2)CC1 | inactive | inactive | inactive | inactive | inactive | – | – | – | – | –
C=C1C[C@]23C[C@H]1[C@@H](O)C[C@H]2[C@@]12C=C[C@H](O)[C@@](C)(C(=O)O1)[C@H]2[C@@H]3C(=O)O | inactive | inactive | inactive | inactive | inactive | – | – | – | – | –
C[C@H]1CC(=O)Nc2cccc(-c3cnn(C(C)(C)C)c3)c2N1 | inactive | inactive | inactive | inactive | inactive | – | – | – | – | –
CC(=O)OC1C[C@]2(C)C(O)CC(C)=C[C@H](OC(=O)c3ccc(O)cc3)C2[C@]1(O)C(C)C (stereo not given in full) | inactive | inactive | inactive | inactive | inactive | – | – | – | – | –
CC1(C)CCC2(C(=O)OC3OC(CO)C(O)C(O)C3O)CCC3(C)C(=CCC4C5(C)CCC(OC6OC(C(=O)O)C(OC7OC(CO)C(O)C(O)C7O)C(OC7OC(CO)C(O)C(O)C7O)C6O)C(C)(C)C5CCC43C)C2C1 (stereo not given) | – | – | – | – | – | 3.02% [at 11.6 µM] | 16.1% [at 11.6 µM] | 13.2% [at 11.6 µM] | 1.15% [at 11.6 µM] | 6% [at 11.6 µM]
CC1=C(C)C(=O)OC(C(C)C2CCC3C4C5OC5C5(O)CC(OC6OC(CO)C(OC7OC(C)C(O)C(O)C7O)C(O)C6O)CC(O)C5(C)C4CCC23C)C1 (stereo not given) | inactive | inactive | inactive | inactive | inactive | – | – | – | – | –
CC12CCC(C(OC3OC(COC4OCC(O)(CO)C4O)C(O)C(O)C3O)C1)C(C)(C)O2 (stereo not given) | inactive | inactive | inactive | inactive | inactive | – | – | – | – | –
CC1=C(C(=O)O)/C(=C\CO[C@@H]2O[C@H](CO)[C@@H](O)[C@H](O)[C@H]2O)C(OC(=O)/C=C\c2ccc(O)cc2)C1 (stereo not given in full) | inactive | inactive | inactive | inactive | inactive | – | – | – | – | –
c1cn2cc(-c3ccc4cn[nH]c4c3)nc(Nc3ccc(N4CCOCC4)cc3)c2n1 | 1.78 µM (active) | 1.78 µM (active) | 2.82 µM (active) | 2.24 µM (active) | 2.24 µM (active) | – | – | – | – | –
C[C@@H]1O[C@@H](O[C@H]2[C@H](O[C@H]3CC[C@@]4(C)C(CC[C@]5(C)C4CC=C4[C@@H]6CC(C)(C)CC[C@]6(C(=O)O[C@@H]6OC[C@H](O)[C@H](O)[C@H]6O[C@@H]6O[C@@H](C)[C@H](O[C@@H]7O[C@H](CO)[C@@H](O)[C@H](O)[C@H]7O)[C@H](O)[C@H]6O)[C@H](O)C[C@]45C)C3(C)C)O[C@H](CO)[C@@H](O[C@@H]3OC[C@@H](O)[C@H](O)[C@H]3O)[C@@H]2O)[C@H](O)[C@H](O)[C@H]1O (stereo not given in full) | – | – | – | – | – | 11.1% [at 6.55 µM] | 4.23% [at 6.55 µM] | -6.09% [at 6.55 µM] | 2.71% [at 6.55 µM] | -23.4% [at 6.55 µM]
CC(=O)CC1CCC(C(C)C(=O)OCC(O)CO)O1 (stereo not given) | inactive | inactive | inactive | inactive | inactive | – | – | – | – | –
O=C(OC1C=C(CO)C2C(OC3OC(CO)C(O)C(O)C3O)OC=CC12)c1ccc(O)cc1 (stereo not given) | inactive | inactive | inactive | inactive | inactive | – | – | – | – | –
CC(=O)N1CCc2ccc(O)c(OC3OC(COC4OCC(O)(CO)C4O)C(O)C(O)C3O)c2C1Cc1ccc(O)cc1 (stereo not given) | inactive | inactive | inactive | inactive | inactive | – | – | – | – | –
COc1cccc(C(=O)N2CCN(C(=O)COc3cccc(C)c3)CC2)c1OC | inactive | inactive | inactive | inactive | inactive | – | – | – | – | –
CC1(C)CCCC2(C)C1C(O)C=C(CO)C2(O)CO (stereo not given) | inactive | inactive | inactive | inactive | inactive | – | – | – | – | –
CC(C)=C/C=C\[C@H](C)[C@H]1CC[C@]2(C)C[C@@H]3C(C)=CC(=O)C3/C(CO)=C\C[C@@H]12 (stereo not given in full) | inactive | inactive | inactive | inactive | inactive | – | – | – | – | –
COCC1OC(OC(C)(C)C2CCC3(C)C=C(C4CCC5C4(C)CC(O)C4OC(C(C)(C)OC6OC(CO)C(O)C(O)C6NC(C)=O)CCC45C)CCC3O2)C(NC(C)=O)C(O)C1O (stereo not given) | – | – | – | – | – | 3.61% [at 11.6 µM] | -1.55% [at 11.6 µM] | 9.88% [at 11.6 µM] | 1.68% [at 11.6 µM] | -1.97% [at 11.6 µM]
CC(C)C1=CC2C(CC[C@]2(C)O)[C@](C)(O)CC1 (stereo not given in full) | inactive | inactive | inactive | inactive | inactive | – | – | – | – | –
CC(C)S(=O)(=O)NC[C@H](C)c1ccc(NC(=O)c2cc(F)cc(F)c2)cc1 | inactive | inactive | inactive | inactive | inactive | – | – | – | – | –
